Only some compounds are listed: those with a hit (about 7.3% of all), similar ones and a draw of the others.
NPC1 prom act = qHTS Assay for NPC1 Promoter Activators; Huh7 NPC1 promoter luciferase reporter, 24 h; Potency, µM (doses to about 9.22 µM), without a hit: at the highest dose activation, most hits filed as activators; AID 485313, 2010; 2.4% of 320,000 active; further: % of control where 0% means no effect; nearly all actives have a fitted effect of over 60% in size
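Luminescence from an NPC1 promoter-driven luciferase reporter in stably transfected Huh7 cells was measured after 24 h compound treatment at 37 °C, followed by 10 min ambient incubation with luciferase detection reagent.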
Rab9 prom act = qHTS Assay for Rab9 Promoter Activators; 2.8% of 320,000 active; Potency, µM (titrated, usually from 9.22 µM), for inactives: at the top dose activation, negative = inhibition, most hits filed as activators; Huh7 Rab9 promoter-luciferase reporter, luminescence, 24 h; further: % of control where 0% means no effect; nearly all actives have a fitted effect of over 60% in size
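Quantitative HTS format; Huh7 Rab9-luciferase reporter cells (1500/well) receive compound 2 h post-plating, incubate 24 h at 37 °C, then get luciferase reagent for 10 min before luminescence reading.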
ELG1 genotox = qHTS screen for small molecules that induce genotoxicity in human embryonic kidney (HEK293T) cells expressing luciferase-tagged ELG1. HEK293T ELG1-luciferase reporter, luminescence, 16 h. Potency, µM (top dose mostly 46 µM), without a hit: top-dose activity change, positive = activation, hits mostly activators. 1.3% of 330,000 active. AID 504466, 2011; further: % of control where 0% means no effect; nearly all actives have a fitted effect of over 60% in size
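ELG1-luciferase HEK293T cells, 2,000/well; compound pinned in; 16 hr, 37 °C, 5% CO2; ONE-Glo, 30 min RT; luminescence on CCD imager.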
uPA surface inh = qHTS for Inhibitors of Cell Surface uPA Generation. cell surface uPA generation assay, qHTS. Potency, µM (doses to about 38.3 µM), without a hit: at the highest dose activity change, negative = inhibition, most hits filed as inhibitors. 0.31% of 330,000 active; active means well fitted inhibition curve with a large enough effect; inconclusive means small, poorly fitted or top-dose-only effect; inactive means no such curve, though single readings can be large or run the other way; tested in mouse RAW 264.7 cells; further: on the % scale 0 is the no-effect control and ±100 the full control effect; nearly all actives have a fitted effect of over 55% in size
FLuc counter = qHTS profiling assay for firefly luciferase inhibitor/activator using purifed enzyme and Km concentrations of substrates (counterscreen for miR-21 project); 6.9% of 360,000 active; Potency, µM (highest dose often 57.5 µM), inactives show at the highest dose activity change, negative = inhibition, hits mostly inhibitors; AID 588342, 2011; purified FLuc, Km substrates, luminescence inhibition; Luciferin 4-monooxygenase (Photinus pyralis), P08659;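 further: plate controls were vehicle for no effect and reference inhibitor for full effect; nearly all actives have a fitted effect of over 55% in size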
Target sequence (P08659 whole entry, looked up): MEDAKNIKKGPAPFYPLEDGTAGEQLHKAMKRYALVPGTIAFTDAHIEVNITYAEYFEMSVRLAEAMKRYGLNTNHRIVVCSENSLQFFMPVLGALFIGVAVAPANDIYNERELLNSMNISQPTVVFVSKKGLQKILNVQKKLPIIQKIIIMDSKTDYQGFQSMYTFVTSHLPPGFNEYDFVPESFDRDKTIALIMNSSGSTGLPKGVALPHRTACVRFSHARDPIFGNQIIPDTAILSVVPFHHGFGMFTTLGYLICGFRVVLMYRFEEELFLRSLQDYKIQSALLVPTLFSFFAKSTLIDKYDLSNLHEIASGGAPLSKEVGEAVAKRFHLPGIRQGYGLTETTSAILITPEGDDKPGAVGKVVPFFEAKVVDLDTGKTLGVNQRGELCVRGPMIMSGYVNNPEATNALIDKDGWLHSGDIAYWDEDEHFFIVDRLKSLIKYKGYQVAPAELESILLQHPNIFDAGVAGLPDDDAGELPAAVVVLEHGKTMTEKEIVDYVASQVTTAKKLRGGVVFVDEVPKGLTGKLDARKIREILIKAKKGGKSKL
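Purified P. pyralis luciferase, 10 nM final, with Km-level 10 uM D-luciferin and 10 uM ATP in 50 mM Tris acetate pH 7.5, 10 mM Mg acetate, 0.01% Tween-20, 0.05% BSA; 6-point qHTS titration about 60 µM downward; luminescence read.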
SMN2 splice enh = qHTS Assay for Enhancers of SMN2 Splice Variant Expression. HEK293 SMN2-luciferase splicing reporter, luminescence, 30-36 h. Potency, µM (top dose mostly 46.1 µM), inactives show at the highest dose activity change, positive = activation, hits mostly activators. 2.8% of 210,000 active. AID 1458, 2008; further: % of control where 0% means no effect; nearly all actives have a fitted effect of over 55% in size
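HEK293 cells carry an SMN2 […]–luciferase reporter in which exon 7 inclusion puts luciferase in frame. Cells were plated 10-12 h before compound addition, then incubated 30-36 h at 37C. ONE-Glo luminescence was read; sodium butyrate at 4.5 mM final served as control.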
* hit, by the source's call; ? = inconclusive; nt = no result shown; ! = repeats disagree; [ ] = dose if it differs, or a comment. Unless noted, the call rests on the fitted dose curve; in most records, active means well fitted curve in the direction sought with a large enough effect; inconclusive means small, poorly fitted or top-dose-only effect, or another doubt; inactive means no such curve, though single readings can be large; an effect the other way counts as inactive or inconclusive. Potency means the concentration at half of the fitted maximal effect.

SMILES	NPC1 prom act	Rab9 prom act	ELG1 genotox	uPA surface inh	FLuc counter	SMN2 splice enh
C/C(=N\NC(=O)c1ccc(O)cc1)c1cccc(NC(=O)c2ccccc2C)c1	0%	?	7%	10µM*	2.7µM*	nt
Cc1ccc(CNC(=O)c2ccc(CS(=O)(=O)Cc3ccc(F)cc3)o2)cc1	nt	nt	nt	nt	-2%	nt
Cc1ccc(OCC(=O)Nc2cccc(C)n2)c(C)c1	?	?	4.1µM*	1%	4.3µM*	23%
N#CCCN(C(=O)COc1ccc(C#N)cc1)c1ccc(F)cc1	0%	-11%	-5%	5%	-2%	4%
N/C(=N\OC(=O)c1ccc([N+](=O)[O-])cc1Cl)c1ccccn1	?	0.32µM*	0.33µM*	-17%	0.12µM*	nt
CCOc1ccccc1CNC(=O)c1cnn(-c2ccc(C)cc2)c1-n1cccc1	nt	nt	nt	nt	-17%	nt
Cn1c(C(=O)NN)cc2cc(Oc3ccccc3)ccc21	3%	2%	-3%	2%	-4%	nt
O=C(Nc1ccc(OC(F)(F)F)cc1)c1cnccn1	1.8µM*	2.8µM*	?	8%	12µM*	nt
O=C(NCc1cccnc1)Nc1cccc(Cl)c1	11%	15%	8%	5%	-2%	nt
CCOc1cc(/C=C(\C#N)c2nc3ccccc3[nH]2)ccc1OC(C)C(=O)O (configuration not stated)	1%	-5%[1.84 µM]	0%	-3%	27µM*	nt
CCCCCC(=O)Nc1ccc2oc(-c3cncc(Br)c3)nc2c1	0.71µM*	1.6µM*	?	15%	7%	11µM*
Cc1cccc(-n2ncc3c(NNC(=O)c4ccccc4Cl)ncnc32)c1	nt	nt	nt	nt	-2%	nt
O=C(NCCOc1ccccc1)O[C@@H]1C(=O)c2cc(Br)ccc2O[C@H]1c1ccc2c(c1)OCO2	nt	nt	nt	nt	nt	7%
COCCNc1nc(C)cc(-c2cc(-c3ccc(Cl)cc3)on2)n1	10%	0%	0%	16%	15µM*	nt
O=C(Nc1ccc([N+](=O)[O-])cc1)Nc1ccc(N2CCOCC2)c2nonc12	-12%	-4%	-8%	2%	6%	nt
Cc1ccc(C(=O)O)cc1NC(=S)NC(=O)c1ccc(COc2ccccc2)cc1	2%	7%	1%	-11%	12µM*	nt
CC(C)(C)c1ccc(C(=O)Nc2ccc(N3CCOCC3)cc2)cc1	-2%	-8%	-9%	1%	?	-25%
COc1ccccc1NC(=O)c1cc(C)nc2ccccc12	3%	-1%	-2%	-10%	-1%	0%
COc1ccccc1NC(=O)C(=O)c1cc(C)n(-c2cc(C)cc(C)c2)c1C	nt	nt	nt	nt	-14%	nt
CCOC(=O)c1ccc2[nH]c3ccccc3c2c1	18%	?	10%	-5%	19µM*	?
CCOC(=O)/C=C/C(=O)OCC(=O)N1CCN(C(=O)c2ccco2)CC1	-1%	16%	2%	7.9µM*	-1%	nt
O=S(=O)(NCc1cc(-c2ccc(Cl)cc2)no1)c1ccccc1	2%	1%	3%	3%	3%	-5%
COc1cc(/C=N/NC(=O)c2cccs2)ccc1O	29%	?	21µM*	0%	11µM*	nt
CCOc1ccc(Nc2nc(-c3cccnc3)cs2)cc1	2.2µM*	2.2µM*	?	2%	?	nt
O=C(O)c1ccccc1CSc1nc2ccccc2[nH]1	?	?	?	2%	11µM*	nt
SMILES	NPC1 prom act	Rab9 prom act	ELG1 genotox	uPA surface inh	FLuc counter	SMN2 splice enh
COc1cccc(NC(=O)c2cc(-c3ccccn3)nc3ccccc23)c1	-3%	3%	-9%	3%	-19%	nt
Cc1ccc(Cl)cc1N1CCN(CCCNC(=O)C2COc3ccccc3C2)CC1 (configuration not stated)	nt	nt	nt	nt	-7%	nt
CC[C@H](C)[C@@H](NC(=O)O[C@@H]1Cc2cc(OC)ccc2O[C@H]1c1cccc(OC)c1)C(=O)OC	nt	nt	nt	nt	nt	-2%
Cn1cc(C(=O)N/N=C/c2cccs2)c2ccccc21	?	?	?	-11%	15µM*	22µM*
CCN(CC)S(=O)(=O)c1cccc(NC(=O)COc2ccc(Cl)cc2Br)c1	0%	-3%	-1%	-2%	21µM*	-37%
CCN(CCCNC(=O)CSc1cc(=O)n(CC)c2ccccc12)c1ccccc1	nt	nt	nt	nt	-14%	-3%
CN(C)S(=O)(=O)c1ccc(C(=O)NCCSc2ccccc2)cc1	?	?	10µM*	5%	?	18%
Cc1ccc(N/N=C(\C#N)C(=N)N2CCCCC2)cc1	0.45µM*	0.5µM*	?	-7%	5.4µM*	nt
CC(CCn1cccn1)NC(=O)c1cc(COc2ccc(F)cc2F)on1 (configuration not stated)	-3%	-2%	0%	4%	-4%	nt
COc1ccc2sc(N(CCN(C)C)C(=O)/C=C/c3cccs3)nc2c1	0%	-6%	-7%	?	1%	5%
COc1ccc(C2CC(C)(c3ccc(OC)cc3OC)Nc3ccccc3N2)c(OC)c1 (configuration not stated)	2.8µM*	1.1µM*	8.2µM*	2%	7.6µM*	nt
O=C(CCSc1ccccc1)NC1CCCCCC1	0%	-8%	0%	-2%	11µM*	2%
O=c1oc2c(O)cccc2cc1-c1nc2ccccc2[nH]1	0.56µM*	0.79µM*	?	-15%	0.67µM*	nt
COc1ccc(-c2nc(NC(C)=O)sc2-c2ccc(OC)cc2)cc1	2%	0%	8%	3%	0%	-1%
COc1cccc(CNc2nc3c(-c4cccc(C)c4)nnn3c3ccccc23)c1	nt	nt	nt	nt	-3%	2%
Cc1cc(=O)oc(C)c1C(=O)OCC(=O)c1ccc(Br)cc1	1%	12%	-1%	3%	9.5µM*	-18%
CCN1CCN(Cc2ccc(NC(=O)c3cc(NC(=O)c4ccc5n[nH]nc5c4)cc(OC)c3)cc2C(F)(F)F)CC1	-7%	-3%	3%	3%	2.7µM*	nt
COc1ccc(-c2cc(C(=O)N3CCN(c4ccccc4OC)CC3)no2)cc1	0%	-10%	0%	3%	?	nt
Cc1ccc(C(=O)Nc2ccccc2C(=O)O)cc1NC(=O)COc1c(C)cccc1C	-3%	-5%	-3%	3%	13µM*	13%
CCOc1ccc(-c2cc(C(=O)NCCCn3ccnc3)c3ccccc3n2)cc1	11%	19%	-8%	?	6µM*	21%
CC(C)[C@@H](CC(=O)N[C@@H]1CCCC[C@H]1C(=O)N[C@H](CC(=O)N[C@@H](CCC(=O)O)CC(=O)O)Cc1c[nH]c2ccccc12)NC(=O)C[C@H](Cc1ccccc1)NC(=O)[C@@H]1CNCC[C@H]1N	nt	nt	nt	nt	nt	-6%
Cc1nc(NC(=O)C2CC2)sc1C(=O)Nc1ccccc1Cl	3.5µM*	2.5µM*	13%	?	?	nt

Source: PubChem
